# Measurements from PubChem BioAssay (NCATS).
# Results filed as inconclusive are left out. Entries that show only a call come without a potency. Calls of active or inactive are those of the source. The call rests on the fitted dose curve; in most records, active means well fitted inhibition curve with a large enough effect; inconclusive means small, poorly fitted or top-dose-only effect; inactive means no such curve, though single readings can be large or run the other way.
# System: Zika virus NS2B-NS3 protease (unlinked complex)
# Assay: Primary screen GU Rhodamine qHTS for Zika virus inhibitors: Unlinked NS2B-NS3 protease assay (AID 1347159); further: nearly all actives have a fitted effect of over 60% in size
# Settings: Recombinant ZIKV NS2B-NS3 protease, Rhodamine110 substrate fluorescence; series mostly up to 107 µM
# How it was run: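 Buffer 10 mM Tris-HCl pH 8.0, 0.01% Tween 20. Unlinked protease 25 nM; compound preincubation 15 min, RT, protected from light. Substrate Rhod110, 1.5 microM; ~15% conversion in 15 min.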
# Potency means the concentration at half of the fitted maximal effect.
row,Compound,Potency
1,c1ccc(N2CCN(CCc3nn[nH]n3)CC2)cc1,inactive
2,Cc1ccc(C)c(OCCn2cc(C(=O)O)c3ccccc32)c1,39.8 µM (active)
3,CC1CCC23COC(=O)C2=CC(O)CC3C1(C)CCC1=CC(O)OC1=O (stereo not given),8.91 µM (active)
4,C=C[C@]1(C)C=C2CCC3C(C)(CCC[C@@]3(C)C(=O)O)C2CC1 (stereo not given in full),12.6 µM (active)
5,Cc1[nH]c2ccccc2c1C1=C(NCCc2ccc(F)cc2)C(=O)N(C)C1=O,inactive
6,CC(C)C(N)C(=O)OCCOCn1cnc2c(=O)[nH]c(N)nc21 (stereo not given),inactive
7,CN(C)c1ccc2c(c1)OC(N)=C(C#N)C2c1cccc(C(F)(F)F)c1 (stereo not given),inactive
8,COC1C(=O)CCC2(CO2)C1(O)C1(C)OC1CC=C(C)C (stereo not given),44.7 µM (active)
9,O=C1NC(Cc2c[nH]c3ccccc23)C(=O)NC1Cc1c[nH]c2ccccc12 (stereo not given),inactive
10,CC(C)CCC1(O)C(=O)C(C)(C)C(O[C@@H]2O[C@H](CO)[C@@H](O)[C@H](O)[C@H]2O)C(C)(C)C1O (stereo not given in full),35.5 µM (active)
11,C[C@H](Oc1ccc(S(C)(=O)=O)cc1C(=O)N1CCN(c2ncc(C(F)(F)F)cc2F)CC1)C(F)(F)F,inactive
12,Cc1cn(C2C=CC(CO)O2)c(=O)[nH]c1=O (stereo not given),inactive
13,COc1ccc(C(=O)Nc2ncc(-c3ccc(C(=O)O)cc3)s2)cc1,28.2 µM (active)
14,Cc1noc(-c2ccc(-c3ccc(CC(=O)O)cc3)cc2)c1NC(=O)O[C@H](C)c1ccccc1,14.1 µM (active)
15,CC(=O)c1c(O)cc(O[C@@H]2O[C@H](CO)[C@@H](O)[C@H](O)[C@H]2O)cc1O,31.6 µM (active)
16,CC(=O)O[C@@H]1[C@@H](CO)O[C@@](CO)(O[C@H]2O[C@H](COC(=O)/C=C/c3ccccc3)[C@@H](O)[C@H](O)[C@H]2O)[C@H]1O,inactive
17,O=C(OC[C@@]1(O)CO[C@@H](O[C@H]2[C@H](Oc3ccc(O)cc3)O[C@H](CO)[C@@H](O)[C@@H]2O)[C@@H]1O)c1ccc(O)cc1,inactive
18,CS(=O)(=O)c1ccc([C@H](CC2CCCC2)C(=O)Nc2nccs2)cc1,inactive
19,Cc1ccc(C(=O)Nc2noc3ccccc23)cc1,inactive
20,Cc1cc(C(=O)N2CCCCc3ccccc32)ccc1CNC(=O)N1CCC[C@H]1C(=O)N(C)C,inactive

row,Compound,Potency
1,C=C1C(=O)OC2CC3(C)C(CC12)C(C)=CC(O)C3OC(C)=O (stereo not given),25.1 µM (active)
2,C[C@@H]1CCN(C(=O)N2CCCC2)C[C@@H]1N(C)c1ncnc2[nH]ccc12,inactive
3,CC(C)CCC(=O)CC1c2ccccc2C(=O)N1c1ccc2ccc(Cl)nc2n1 (stereo not given),inactive
4,CCCC1(c2ccccc2)NC(=O)N(CC(=O)N(C)Cc2c(F)cccc2Cl)C1=O (stereo not given),inactive
5,CC(=O)O[C@@H]1[C@@H](O)[C@H](O[C@H]2CC[C@]34C[C@]35CC[C@]3(C)[C@@H]([C@@]6(C)CC[C@@H](C(C)(C)O)O6)[C@@H](O)C[C@@]3(C)[C@@H]5C[C@H](O[C@@H]3O[C@H](CO)[C@@H](O)[C@H](O)[C@H]3O)[C@H]4C2(C)C)OC[C@H]1O,inactive
6,CC(C)[C@@H](CS(=O)(=O)C(C)C)N1C(=O)[C@@](C)(CC(=O)O)C[C@H](c2cccc(Cl)c2)[C@H]1c1ccc(Cl)cc1,28.2 µM (active)
7,CC(C)=CCC/C(C)=C/Cc1ccc(O)c(C2OC(=O)c3cc(C(=O)O)cc(O)c32)c1O (stereo not given),2.24 µM (active)
8,CC(=O)c1ccc(O[C@@H]2O[C@H](CO)[C@@H](O)[C@H](O)[C@H]2O)cc1,inactive
9,CC/C=C\CC1C(=O)C=CC1(CCCCCCCC(=O)O)OC(C)=O (stereo not given),7.08 µM (active)
10,CC1(C)[C@@H](O)CC[C@]2(C)[C@H]3CC=C4[C@@H]5C[C@](C)(C(=O)O)CC[C@]5(C)CC[C@@]4(C)[C@]3(C)CC[C@@H]12,7.08 µM (active)
11,CC(=O)OCC1(O)CCC2C(COC3OC(CO)C(O)C(O)C3OC(=O)/C=C/c3ccc(O)cc3)=COC(OC(=O)CC(C)C)C21 (stereo not given),inactive
12,C/C(=C\C=C\C(C)C1CCC2(C)C3CCC4C(C)(C)C(=O)CCC45CC35CCC12C)C(=O)O (stereo not given),4.47 µM (active)
13,C=C1C(=O)OC2CC(C)=C(C(C)CCCO)C(O)C12 (stereo not given),20 µM (active)
14,CCCC(=O)NCCc1csc(-c2ccc(Cl)cc2)n1,inactive
15,CCC(C)/C=C(C)/C=C/c1cc2c(cn1)C(=O)C(C)(OC(C)=O)C(O)=C2Cl (stereo not given),10 µM (active)
16,CCc1cc(CN2CC(C(=O)O)C2)sc1-c1noc(-c2ccc(Oc3ccccc3)cc2)n1,3.98 µM (active)
17,COc1ccc(-c2cnc3ccc(NCc4ccc(S(N)(=O)=O)cc4)nn23)cc1OC,inactive
18,C=C1CCC2C(C)(C)C(O)CCC2(C)C1CCC(C)CCO (stereo not given),7.08 µM (active)
19,COc1ccc(-n2[nH]c(=O)c3[nH]c4cc(Cl)ccc4c(=O)c3c2=O)c(C)c1,56.2 µM (active)
20,CC(c1ncncc1F)C(O)(Cn1cncn1)c1ccc(F)cc1F (stereo not given),inactive
